From PubChem BioAssay (NCI)
This is part of a sample that, as a whole, favours compounds with a hit. Of some 83,000 tested, about 20% had one in any assay.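 Treatment: one concentration, 48 hours, 96-well format. Scoring: percent growth, with anything below 10 considered active.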 A number with no mark means an inactive call. Activity calls are given as the source filed them.

These compounds were tested on HL-60(TB) leukemia (assay: NCI-60 one-dose screen, 48 h (100 = growth as untreated, 0 = no growth, -100 = all killed)). Conditions: 10 µM unless noted.

**Q.** Which growth does the source give for `N#CSCc1cc(Cl)c(CSC#N)cc1Cl` here?
**A.** 22.1%

**Q.** Which growth does the source give for `CCCCN(CCC)CCCCCCCCCCN1CCCc2ccccc21` here?
**A.** 42.2%

**Q.** `S=c1[nH]ccn1-c1ccccc1Cl` was tested. Which growth did it give?
**A.** 90%

**Q.** How did the growth turn out when `CCOC(=O)n1cc(-c2nonc2-c2cn(C)c3ncccc23)c2ccccc21` was run?
**A.** 84.7%

**Q.** Which growth does the source give for `CCC(CC(C)C)Nc1ccc(NC(CC)CC(C)C)cc1` (stereo not given) here?
**A.** 35.3%

**Q.** With `Cc1ccc(C2CC(c3nc(-c4ccc(Cl)cc4)oc3C)=NN2C(=O)c2ccncc2)cc1` (stereo not given) as the compound, how does the growth read?
**A.** 97.7%

**Q.** How did the growth turn out when `Cc1cc[c-]cc1.Fc1c[c-]c(-c2ccccn2)c(F)c1.[Pt+2].c1ccc(P(C[PH+](c2ccccc2)c2ccccc2)c2ccccc2)cc1` was run?
**A.** -25.7% (active)

**Q.** With `COc1ccc(N2C(=O)C3c4[nH]c5ccc(OCc6ccccc6)cc5c4C4CCC(C(C)C)CC4C3C2=O)cc1` (stereo not given) as the compound, how does the growth read?
**A.** 68.9%

**Q.** For `C=C(C)[C@@H]1CC=C2c3sc(-c4ccc(C)cc4)nc3C[C@@H](C)[C@]2(C)C1`, which growth is on record?
**A.** 102%

**Q.** For `O=Cc1ncc(-c2ccc(C(F)(F)F)cc2)c(NC2CCCCCC2)n1`, which growth is on record?
**A.** -50.6% [100 µM] (active)

**Q.** For `CCOC(=O)/C=C/c1c(C)[nH]c(=O)[nH]c1=O`, which growth is on record?
**A.** 75.3%

**Q.** How did the growth turn out when `COc1cc(OC)c(C(=O)C(CN(C)C)CN(C)C)cc1OC` was run?
**A.** -63.5% (active)

**Q.** Which growth does the source give for `CCCCC(CCCCCC(CCCC)NCc1ccc2c(c1)OCO2)NCc1ccc2c(c1)OCO2` (stereo not given) here?
**A.** -76.6% (active)

**Q.** For `C=C(C)[C@@H]1CC[C@]2(C(=O)NCCCN(CCC#N)CCC#N)CC[C@]3(C)[C@H](CC[C@@H]4[C@@]5(C)CCC(=O)C(C)(C)[C@@H]5CC[C@]43C)[C@@H]12`, which growth is on record?
**A.** 100%

**Q.** How did the growth turn out when `O=C1/C(=C/c2ccccc2[N+](=O)[O-])COc2ccc(O)cc21` was run?
**A.** -8.06% (active)

**Q.** Which growth does the source give for `O=C(C[N+](=O)[O-])c1ccc(Cl)cc1` here?
**A.** 104%

**Q.** For `CC(NNC(C)c1ccccc1)c1ccccc1` (stereo not given), which growth is on record?
**A.** 113%

**Q.** `CCOC(=O)NC(=S)n1oc(=O)c2ccccc21` was tested. Which growth did it give?
**A.** 104%

**Q.** How did the growth turn out when `CN1CCN(CCCOc2ccc3nc(Nc4cc(Cl)cc(Cl)c4)ccc3c2)CC1` was run?
**A.** -39.2% (active)

**Q.** Which growth does the source give for `NC(N)=N/N=C/c1ccc(-c2ccc(-c3cc(Cl)cc(Cl)c3)s2)cc1` here?
**A.** 24.9%

**Q.** How did the growth turn out when `COc1ccc(-c2cc(/C=C3\C(=O)Nc4ccc(Cl)cc43)[nH]n2)cc1OC` was run?
**A.** 60.2%

**Q.** For `COc1cc(OC)c2sc(-c3ccc(-n4cncc4-c4ccc(N)cc4)cc3)nc2c1`, which growth is on record?
**A.** 52.6%

**Q.** Which growth does the source give for `COc1cccc(-c2nc3sccn3c2-c2ccnc(NCCCNS(=O)(=O)c3cccc(Cl)c3)c2)c1` here?
**A.** -9.87% (active)

**Q.** `FC(F)(F)Oc1cccc(-c2cnc3ccc(-c4ccncc4)nn23)c1` was tested. Which growth did it give?
**A.** -19.3% (active)

**Q.** How did the growth turn out when `COc1ccc2cc(-c3cnc4nonc4n3)ccc2c1` was run?
**A.** -12% (active)

**Q.** With `Cn1cc(-c2nc(-c3c[nH]c4ncccc34)cs2)c2cccnc21` as the compound, how does the growth read?
**A.** 48.1%

**Q.** How did the growth turn out when `O=C(Nc1ccc2ccccc2c1)c1cc2ccccc2cc1O` was run?
**A.** 79.7%

**Q.** For `C=C(C)[C@@H]1CC[C@]2(COCCC#N)CC[C@]3(C)[C@H](CC[C@@H]4[C@@](C)(CCCNCCC#N)[C@H](C(=C)C)CC[C@]43C)[C@@H]12`, which growth is on record?
**A.** -16.2% [100 µM] (active)

**Q.** With `CNC(=O)c1cc(Oc2ccc3c(c2)sc2nc(-c4ccc(NC(=O)[C@@H](NC(=O)OC)C(C)C)cc4)cn23)ccn1` as the compound, how does the growth read?
**A.** 51.1%

**Q.** With `O=C(Nc1ccccc1O)c1ccc(Oc2cccc(C(=O)Nc3ccccc3O)c2)cc1` as the compound, how does the growth read?
**A.** -40.4% (active)

**Q.** `COc1cccc(/C=C2\Oc3cc(OCCCN4CCCC4)ccc3C2=O)c1OC` was tested. Which growth did it give?
**A.** 96.3%

**Q.** For `N=C(N)c1ccc(-c2ccc(-c3ccc(Cl)cc3)s2)s1`, which growth is on record?
**A.** -58.6% (active)

**Q.** With `CC(=O)C(C)Cc1cc2c(cc1C)C(C)(C)CCC2(C)C` (stereo not given) as the compound, how does the growth read?
**A.** 101%

**Q.** With `CCCCc1nc(Cl)c(C2CC(c3ccc(S(N)(=O)=O)cc3)=NN2c2ccc(C#N)cc2)[nH]1` (stereo not given) as the compound, how does the growth read?
**A.** 92.7%

**Q.** For `COc1cc(/C=C/C(=O)CC(=O)/C=C/c2ccc(OC(=O)CCNC34CC5CC(CC(C5)C3)C4)c(OC)c2)ccc1OC(=O)CCNC12CC3CC(CC(C3)C1)C2`, which growth is on record?
**A.** -24% (active)

**Q.** With `CCOC(=O)CNC1=C(Cl)C(=O)N(Cc2ccc(Cl)cc2)C1=O` as the compound, how does the growth read?
**A.** 105%

**Q.** Which growth does the source give for `CC(C)(C)c1ccc(NS(=O)(=O)c2ccc3nc(NC(=O)c4cnccn4)[nH]c3c2)cc1` here?
**A.** -21.9% (active)

**Q.** How did the growth turn out when `CCn1cc(-c2cc(-c3ccc(Cl)cc3)nc(N)n2)c(-c2ccc(Br)cc2)n1` was run?
**A.** 77.7%

**Q.** How did the growth turn out when `NC(=Nc1ccccc1)SCCCCSC(N)=Nc1ccccc1` was run?
**A.** 79.5%

**Q.** For `COC12C=C/C(=C(/C(=O)OCc3ccccn3)C(=O)CCCCCCCCC3(OC)C=C/C(=C(/C(=O)OCc4ccccn4)C(=O)CCCCCCCC1)O3)O2`, which growth is on record?
**A.** -19% (active)
